Reference: PubChem BioAssay (Tox21)
Records with an inconclusive call do not appear. The source made the active and inactive calls. Unless noted, the call rests on the fitted dose curve.

Tests used:
[1] = Nuclear factor erythroid 2-related factor 2/antioxidant responsive element (Nrf2/ARE) small molecule agonists: qHTS cell viability counter screen in human keratinocytes (AID 1919968; active means well fitted curve in the direction sought with a large enough effect in the repeat runs; an effect the other way counts as inactive or inconclusive; further: nearly all actives have a fitted effect of over 55% in size; further: potency means the concentration at half of the fitted maximal effect)
Outline: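 Fluorescence read-out from CellTiter-Fluor after 1 h at 37 C. Wells held HaCaT-derived ARE-luciferase reporter cells (1,500/well) treated 23 h with DMSO-dissolved compounds. Run in the same wells as the luciferase agonist read.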

[2] = Nuclear factor erythroid 2-related factor 2/antioxidant responsive element (Nrf2/ARE) small molecule agonists: luciferase reporter gene qHTS assay in human keratinocytes (AID 1919969); further: nearly all actives have a fitted effect of over 35% in size; further: potency means the concentration at half of the fitted maximal effect
[3] = target: KiSS-1 receptor (Homo sapiens) (UniProt Q969F8); assay: Human kisspeptin (KISS1R) small molecule agonists, calcium flux assay in KISS1R-HEK293 cells (AID 1920064; active means well fitted curve in the direction sought with a large enough effect in the repeat runs; an effect the other way counts as inactive or inconclusive)
Outline: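 Calcium flux read-out: kinetic fluorescence at Ex/Em=480/540, 1 s intervals over 3 min, after pin-tool compound addition to dye-loaded KISS1R-HEK293 cells. Fifteen concentrations, triplicates.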

[4] = G protein-coupled receptor (GPCR) small molecule agonists, calcium flux assay: HEK293 wild type cell line counter screen (AID 1920065)
Outline: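 Agonist mode; 18 h seeding at 37 C, 1 h dye load at 37 C; compounds pinned from DMSO, ATP as positive control; kinetic fluorescence 480/540 nm, 3 min, 1 s reads; 15 concentrations, triplicate.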

[5] = p53 small molecule agonists, cell-based qHTS assay with rat liver microsomes (AID 1963578)
Outline: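 Metabolic activation is supplied by rat liver microsomes with NADPH (each 0.5 mg/mL final). p53RE-bla cells incubate with compound 16 h at 37 C; reporter activity is measured by LiveBLAzer fluorescence.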

[6] = p53 small molecule agonists, cell-based qHTS assay with human liver microsomes: qHTS cell viability counter screen (AID 1963579); further: nearly all actives have a fitted effect of over 45% in size
Outline: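 After the 460/530 nm beta-lactamase read, CellTiter-Glo was added to the same wells and luminescence measured after 30 min at room temperature, giving viability of p53RE-bla cells treated 16 h with compounds plus microsomes and NADPH.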

[7] = p53 small molecule agonists, cell-based qHTS assay with rat liver microsomes: qHTS cell viability counter screen (AID 1963580); further: nearly all actives have a fitted effect of over 45% in size
Outline: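 Cytotoxicity counter screen: intracellular ATP measured by CellTiter-Glo luminescence in the same wells as the beta-lactamase reporter read, on HCT-116 p53RE-bla cells exposed 16 h at 37 C to compounds with rat liver microsomes and NADPH, each 0.5 mg/mL final.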

[8] = p53 small molecule agonists, cell-based qHTS assay: qHTS cell viability counter screen (AID 1963581); further: nearly all actives have a fitted effect of over 45% in size
Outline: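 Cytotoxicity read-out: ATP-based luminescence (CellTiter-Glo, 30 min RT) measured in the same wells as the p53 reporter assay, HCT-116 p53RE-bla cells, 16 h compound exposure at 37 C.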

[9] = p53 small molecule agonists, cell-based qHTS assay (AID 1963582; active means well fitted activation curve with a large enough effect in the signal ratio in the repeat runs, not every such curve was filed as active; the % refers to the signal ratio)
Outline: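 Fluorescence intensity read-out of a beta-lactamase reporter under a p53 response element. Cells were exposed to DMSO-dissolved compounds for 16 h at 37 C, then developed with FRET substrate for 2 h at RT.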

[10] = target: 5-hydroxytryptamine receptor 2A (Homo sapiens) (UniProt P28223); assay: 5-hydroxytryptamine receptor 2A (HTR2A) small molecule antagonists, cell-based qHTS assay (AID 1963586); further: nearly all actives have a fitted effect of over 45% in size
Outline: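 CHO cells stably expressing human HTR2A were plated for 18 h at 37 C, then loaded with calcium dye for 1 h. Compounds were preincubated 5 min at room temperature before DOI (4 nM solution) was added. Kinetic fluorescence was read for 3 min.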

[11] = target: 5-hydroxytryptamine receptor 2A (Homo sapiens) (UniProt P28223); assay: 5-hydroxytryptamine receptor 2A (HTR2A) small molecule agonists, cell-based qHTS assay (AID 1963587); further: nearly all actives have a fitted effect of over 30% in size
Outline: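 CHO cells stably expressing human HTR2A, plated 18 h, loaded with calcium dye 1 h at 37 C. Agonist mode: compounds added and intracellular calcium fluorescence recorded kinetically for 2 min at 1 sec intervals.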

[12] = target: Muscarinic acetylcholine receptor M1 (Homo sapiens) (UniProt P11229); assay: Cholinergic receptor muscarinic 1 (CHRM1) small molecule antagonists, cell-based qHTS assay (AID 1963588); further: nearly all actives have a fitted effect of over 40% in size
Outline: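 Compounds were tested at 15 concentrations in three independent runs. Dye-loaded CHRM1-CHO cells were exposed 5 min at room temperature before stimulation by acetylcholine added at 50nM. Intracellular calcium was read kinetically on FDSS for 3 min.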

[13] = target: Muscarinic acetylcholine receptor M1 (Homo sapiens) (UniProt P11229); assay: Cholinergic receptor muscarinic 1 (CHRM1) small molecule agonists, cell-based qHTS assay (AID 1963589); further: nearly all actives have a fitted effect of over 35% in size; further: potency means the concentration at half of the fitted maximal effect
Outline: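 Calcium flux read-out: kinetic fluorescence at 1 sec intervals after pin-tool compound addition to dye-loaded CHRM1-CHO cells (human M1). Agonist mode; 15 concentrations tested in triplicate independent runs.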

[14] = cAMP Responsive Elements (CRE) small molecule antagonists, cell-based qHTS assay (AID 1963591; active means well fitted inhibition curve with a large enough effect in the signal ratio in the repeat runs, not every such curve was filed as active; the % refers to the signal ratio)
Outline: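 HEK293T CRE-bla; 18 h preincubation; compound pin-transfer; NKH477 0.25 uM final, 3 h, 37 C; LiveBLAzer FRET substrate 2 h RT.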

[15] = target: Beta-2 adrenergic receptor (Homo sapiens) (UniProt P07550); assay: Adrenergic beta2 receptor (ADRB2) small molecule antagonists, cell-based qHTS assay (AID 1963592); further: series mostly up to about 92 µM; nearly all actives have a fitted effect of over 50% in size
Outline: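 Assay format: CHO-ADRB2 cells, 18-20hr seeding at 37C/5% CO2, then compound plus 1nM isoproterenol agonist mix for 0.5hr RT. Homogeneous time-resolved fluorescence cAMP detection after 1hr, expressed as 665/615 nm ratio.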

[16] = target: Beta-2 adrenergic receptor (Homo sapiens) (UniProt P07550); assay: Adrenergic beta2 receptor (ADRB2) small molecule agonists, cell-based qHTS assay (AID 1963593);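 further: CHO cells stably overexpressing human ADRB2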
Outline: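 CHO cells stably over-expressing ADRB2 were plated overnight at 37C, then dosed with compounds plus a stimulation mix containing 100uM IBMX and 25uM Ro-20-1724 for 0.5hr at room temperature. cAMP was measured by HTRF competition, 1hr.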

[17] = target: D(2) dopamine receptor (Homo sapiens) (UniProt P14416); assay: Dopamine D2 receptor (DRD2) small molecule agonists, cell-based qHTS assay (AID 1963594); further: nearly all actives have a fitted effect of over 35% in size
Outline: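 HEK293 cells stably expressing human DRD2, pre-treated with PDE inhibitor Ro20-1724 (0.1 mM final) and compound 10 min at room temperature, then stimulated with NKH477 (200nM […]) for 30 min. cAMP read by HTRF (665/620 nm).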

[18] = target: D(2) dopamine receptor (Homo sapiens) (UniProt P14416); assay: Dopamine D2 receptor (DRD2) small molecule antagonists, cell-based qHTS assay (AID 1963595; active means well fitted inhibition curve with a large enough effect in the signal ratio in the repeat runs, with a control signal flat; the % refers to the signal ratio)
Outline: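 HEK293 cells stably expressing DRD2, preincubated with 0.1 mM Ro20-1724 and compounds 10 min, were stimulated with 200 nM NKH477 plus 12 nM quinpirole for 30 min at room temperature; cAMP measured by HTRF (665/620 nm).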

[19] = p53 small molecule agonists, cell-based qHTS assay with human liver microsomes (AID 1963577);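 further: p53 response element beta-lactamase reporter cells with liver microsomes plus NADPH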
Outline: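 Steps: plate p53RE-bla cells, incubate 5 h at 37 C; add compound in DMSO; add microsomes (0.5 mg/mL final) and NADPH (0.5 mg/mL final); incubate 16 h at 37 C; add LiveBLAzer, 2 h RT; read fluorescence.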

[20] = cAMP Responsive Elements (CRE) small molecule agonists, cell-based qHTS assay (AID 1963590)
Outline: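 Beta-lactamase reporter readout: LiveBLAzer B/G FRET substrate, 2 h at room temperature, added after 3 h compound treatment of CRE-bla HEK 293T cells at 37 C/5% CO2.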
On the % scale 0 is the no-effect control and ±100 the full control effect.

Sequence of KiSS-1 receptor (Homo sapiens) (Q969F8 whole entry, looked up): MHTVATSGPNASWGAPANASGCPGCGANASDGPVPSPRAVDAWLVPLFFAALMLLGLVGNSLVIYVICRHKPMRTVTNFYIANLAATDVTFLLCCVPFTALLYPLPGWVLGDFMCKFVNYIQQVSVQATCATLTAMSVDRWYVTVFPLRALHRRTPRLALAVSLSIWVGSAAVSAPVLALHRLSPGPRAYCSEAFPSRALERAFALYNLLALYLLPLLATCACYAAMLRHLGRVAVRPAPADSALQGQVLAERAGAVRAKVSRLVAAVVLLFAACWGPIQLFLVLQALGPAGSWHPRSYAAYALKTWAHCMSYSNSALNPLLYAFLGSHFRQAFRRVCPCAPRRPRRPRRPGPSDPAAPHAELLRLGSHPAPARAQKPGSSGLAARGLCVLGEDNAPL
Sequence of 5-hydroxytryptamine receptor 2A (Homo sapiens) (P28223 whole entry, looked up): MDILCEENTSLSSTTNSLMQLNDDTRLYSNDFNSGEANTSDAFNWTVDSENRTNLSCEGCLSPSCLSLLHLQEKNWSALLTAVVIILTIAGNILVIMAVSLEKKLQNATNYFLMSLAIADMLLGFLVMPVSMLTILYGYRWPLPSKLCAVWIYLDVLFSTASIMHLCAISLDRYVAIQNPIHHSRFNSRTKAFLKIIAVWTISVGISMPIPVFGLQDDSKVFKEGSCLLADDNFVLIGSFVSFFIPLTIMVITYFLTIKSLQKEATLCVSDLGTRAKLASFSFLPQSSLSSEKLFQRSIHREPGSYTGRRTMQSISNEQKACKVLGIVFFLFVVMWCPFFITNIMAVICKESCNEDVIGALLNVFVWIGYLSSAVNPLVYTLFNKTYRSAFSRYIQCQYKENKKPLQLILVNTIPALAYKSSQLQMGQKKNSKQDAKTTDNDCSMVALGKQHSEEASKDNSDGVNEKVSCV
Sequence of Beta-2 adrenergic receptor (Homo sapiens) (P07550 whole entry, looked up): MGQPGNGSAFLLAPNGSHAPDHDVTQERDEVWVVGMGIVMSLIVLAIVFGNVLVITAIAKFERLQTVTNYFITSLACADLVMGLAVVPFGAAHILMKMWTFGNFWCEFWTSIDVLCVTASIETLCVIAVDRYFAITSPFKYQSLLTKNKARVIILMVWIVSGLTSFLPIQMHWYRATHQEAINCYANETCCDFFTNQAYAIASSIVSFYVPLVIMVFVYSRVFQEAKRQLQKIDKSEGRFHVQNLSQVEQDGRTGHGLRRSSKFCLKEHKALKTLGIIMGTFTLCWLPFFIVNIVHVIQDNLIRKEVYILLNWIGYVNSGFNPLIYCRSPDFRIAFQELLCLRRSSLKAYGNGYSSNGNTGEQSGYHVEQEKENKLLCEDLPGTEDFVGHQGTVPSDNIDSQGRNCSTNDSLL
Sequence of Muscarinic acetylcholine receptor M1 (Homo sapiens) (P11229 whole entry, looked up): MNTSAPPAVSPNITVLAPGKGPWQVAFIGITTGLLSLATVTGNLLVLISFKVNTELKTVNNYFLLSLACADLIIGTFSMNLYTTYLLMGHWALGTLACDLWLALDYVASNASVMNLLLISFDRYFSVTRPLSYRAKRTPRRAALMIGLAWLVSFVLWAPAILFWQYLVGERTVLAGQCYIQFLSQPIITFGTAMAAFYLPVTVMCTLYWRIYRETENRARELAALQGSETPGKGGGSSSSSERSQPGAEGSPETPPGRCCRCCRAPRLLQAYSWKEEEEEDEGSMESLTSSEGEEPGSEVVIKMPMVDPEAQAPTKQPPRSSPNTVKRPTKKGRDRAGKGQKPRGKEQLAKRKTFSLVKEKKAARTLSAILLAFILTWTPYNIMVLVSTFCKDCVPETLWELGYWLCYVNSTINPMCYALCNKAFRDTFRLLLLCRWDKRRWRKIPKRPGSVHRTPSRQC
Sequence of D(2) dopamine receptor (Homo sapiens) (P14416 whole entry, looked up): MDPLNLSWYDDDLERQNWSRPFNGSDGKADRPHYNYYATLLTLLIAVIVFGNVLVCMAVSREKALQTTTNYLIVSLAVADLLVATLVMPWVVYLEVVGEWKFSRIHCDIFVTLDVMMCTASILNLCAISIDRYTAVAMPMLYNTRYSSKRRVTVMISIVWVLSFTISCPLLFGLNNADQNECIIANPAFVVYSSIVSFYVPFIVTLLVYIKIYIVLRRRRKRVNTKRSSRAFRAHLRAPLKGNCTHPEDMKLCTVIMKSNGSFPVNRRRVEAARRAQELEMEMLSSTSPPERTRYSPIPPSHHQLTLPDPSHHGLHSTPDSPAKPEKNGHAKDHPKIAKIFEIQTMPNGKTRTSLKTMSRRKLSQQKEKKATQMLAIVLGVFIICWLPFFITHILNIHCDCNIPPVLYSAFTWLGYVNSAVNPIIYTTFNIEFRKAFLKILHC

CCCCCCCCCCCCCCCCBr
inactive: activity change, negative = cytotoxicity [1] 3.53% [at 19 µM] | activity, positive = activation [2] -1.44% [at 19 µM] | activation [3] 1.03% [at 15.8 µM] | activation [4] -0.623% [at 11.8 µM] | activation [5] -1.9% [at 13.6 µM] | activity change, negative = cytotoxicity [6] 0.899% [at 13.5 µM] | activity change, negative = cytotoxicity [7] 0.7% [at 13.5 µM] | activity change, negative = cytotoxicity [8] 4.33% [at 13.5 µM] | activation [9] 4.11% [at 13.5 µM] | activity, negative = inhibition [10] 4.99% [at 12.7 µM] | activation [11] -4.48% [at 15.9 µM] | activity, negative = inhibition [12] -1.85% [at 12.6 µM] | activation [13] -0.125% [at 15.8 µM] | activity change, negative = inhibition [14] -0.0105% [at 18.9 µM] | activity change, negative = inhibition [15] -0.441% [at 19 µM] | activation [16] -6.98% [at 19 µM] | activation [17] -0.697% [at 19 µM] | activity change, negative = inhibition [18] -0.776% [at 18.9 µM]

COS(=O)(=O)O
inactive: Potency [1] | Potency [2] | Potency [3] | Potency [4] | Potency [19] | Potency [5] | Potency [7] | Potency [8] | Potency [10] | Potency [11] | Potency [12] | Potency [13] | Potency [20] | Potency [14] | Potency [17] | Potency [18]

CCCOC(=O)C(C)O (centres undefined)
inactive: Potency [1] | Potency [2] | Potency [3] | Potency [19] | Potency [5] | Potency [6] | Potency [7] | Potency [8] | Potency [9] | Potency [10] | Potency [11] | Potency [12] | Potency [14] | Potency [15] | Potency [16] | Potency [17] | Potency [18]

CC(O)C(C)O (centres undefined)
inactive: Potency [1] | Potency [2] | Potency [3] | Potency [4] | Potency [5] | Potency [6] | Potency [7] | Potency [8] | Potency [9] | Potency [10] | Potency [11] | Potency [12] | Potency [13] | Potency [20] | Potency [15] | Potency [16] | Potency [17] | Potency [18]

CC1=CCC(C(C)C)=CC1
inactive: Potency [1] | Potency [2] | Potency [3] | Potency [4] | Potency [19] | Potency [5] | Potency [7] | Potency [8] | Potency [9] | Potency [10] | Potency [11] | Potency [12] | Potency [13] | Potency [20] | Potency [14] | Potency [15] | Potency [17] | Potency [18]

CC(C[N+](C)(C)C)OC(N)=O (centres undefined)
inactive: Potency [1] | Potency [2] | Potency [3] | Potency [4] | Potency [19] | Potency [5] | Potency [7] | Potency [8] | Potency [9] | Potency [10] | Potency [11] | Potency [12] | Potency [20] | Potency [14] | Potency [15] | Potency [16] | Potency [18]
active: Potency [13] 2.39 µM

c1ccc2sc(SSN3CCOCC3)nc2c1
active: Potency [1] 30.6 µM | Potency [2] 24.3 µM
inactive: Potency [3] | Potency [4] | Potency [6] | Potency [7] | Potency [8] | Potency [10] | Potency [13] | Potency [20] | Potency [14] | Potency [15] | Potency [17] | Potency [18]
